Compound activity deposited in PubChem BioAssay by National Center for Advancing Translational Sciences (NCATS).
TDP1 inh: inhibitors of human tyrosyl-DNA phosphodiesterase TDP1. hit rate 0.28% among 350,000. Q9NUW8. recombinant TDP1, AlphaScreen DNA substrate cleavage. Potency, µM (top dose mostly 130 µM), for inactives: at the highest dose activity change, negative = inhibition, hits mostly inhibitors; also: potency is read from the fitted curve at half-maximal effect; nearly all actives have a fitted effect of over 40% in size
Target sequence (Q9NUW8 whole entry, looked up): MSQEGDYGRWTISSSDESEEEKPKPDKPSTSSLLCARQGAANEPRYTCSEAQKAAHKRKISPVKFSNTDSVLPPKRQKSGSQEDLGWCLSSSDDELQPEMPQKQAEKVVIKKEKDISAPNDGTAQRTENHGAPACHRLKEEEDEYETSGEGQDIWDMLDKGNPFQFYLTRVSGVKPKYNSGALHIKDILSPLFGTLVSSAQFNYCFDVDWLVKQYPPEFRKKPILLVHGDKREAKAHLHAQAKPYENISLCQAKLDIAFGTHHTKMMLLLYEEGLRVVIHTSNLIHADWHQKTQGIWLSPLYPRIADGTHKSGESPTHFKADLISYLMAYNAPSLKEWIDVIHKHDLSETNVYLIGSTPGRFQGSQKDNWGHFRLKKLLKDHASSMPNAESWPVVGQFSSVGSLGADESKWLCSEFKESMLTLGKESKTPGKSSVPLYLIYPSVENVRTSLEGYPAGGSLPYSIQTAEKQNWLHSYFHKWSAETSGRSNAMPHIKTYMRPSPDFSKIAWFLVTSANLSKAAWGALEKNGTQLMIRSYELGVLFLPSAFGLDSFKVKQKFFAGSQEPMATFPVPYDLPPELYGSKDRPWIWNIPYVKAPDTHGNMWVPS
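Here, a 5' biotin and 3' phosphotyrosine-FITC DNA oligonucleotide reports Tdp1 activity: intact substrate bridges AlphaScreen beads, while cleavage leaves a 3' phosphate and drops signal. All incubations at room temperature.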
IL1B secr inh: inhibitors of inflammasome signaling (IL-1 beta secretion); THP-1 LPS/ATP IL-1B secretion, AlphaLISA, 16 h; hits give low values; activity change, % at 57.5 µM; hit rate 4.7% among 360,000; in the data active = activity change below about -50%; inconclusive = mostly about -30% to -49%
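THP-1 cells pretreated 1 hr with compounds (up to 57.5 uM final), then stimulated with LPS (250 ng/mL final) plus ATP (1.25 mM final); secreted IL-1B measured by AlphaLISA after 16 hr, decreased signal indicating inhibition.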
CtBP-E1A inh: inhibitors of CtBP/E1A interaction | hit rate 0.49% among 340,000 | activity change, % (test concentration not listed) | AlphaScreen GST-E1A/His-CtBP binding, 1536-well; hits give low values; in the data active = activity change below about -65%; inconclusive = mostly about -30% to -63%
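Homogeneous bead-based format: GST-tagged E1A captured on glutathione donor beads, His-tagged CtBP on nickel acceptor beads; compounds precede bead addition by 2 h at 37 °C.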
TDP1 cell noCPT: qHTS for Inhibitors of human tyrosyl-DNA phosphodiesterase 1 (TDP1): qHTS in cells in absence of CPT. DT40 Tdp1-/- hTDP1 cells, no CPT, ATP luminescence, 48 h. Potency, µM (titrated, usually from 46.2 µM), for the others: at the top dose activity change, negative = growth inhibition, usual class: inhibitors. hit rate 15% among 420,000. AID 686978, 2013; also: potency is read from the fitted curve at half-maximal effect; nearly all actives have a fitted effect of over 55% in size
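Growth kinetics read by CellTiter-Glo luminescence after ≥48 hr at 37 °C. Cells: DT40 Tdp1-/- stably carrying human TDP1, 400 per well, compound exposure in the absence of CPT (DMSO vehicle).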
Six1-Eya2 inh: inhibitors of human Six1/Eya2 interaction | Q15475+O00167 | AlphaScreen GST-Six1/His-Eya2 binding, biochemical; hits give low values | activity change, % (concentration not given with the values) | hit rate 0.56% among 360,000 | AID 651725; in the data active = activity change below about -65%; inconclusive = mostly about -30% to -63%
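AlphaScreen with GST-Six1 and His-Eya2 (5X mix: 250 nM and 500 nM), glutathione donor and nickel acceptor beads; buffer 50 mM Tris pH 8.0, 300 mM NaCl, 1 mM TCEP; 1 h at 37 C in the dark.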
DT40 TDP1 CPT: DT40-hTDP1 cell growth loss with CPT. chicken DT40 Tdp1-/-;hTDP1 cells + 20 nM CPT, ATP luminescence, 48 h. Potency, µM (titrated, usually from 46.2 µM), for the others: at the top dose activity change, negative = growth inhibition, hits mostly inhibitors. hit rate 12% among 420,000; also: potency is read from the fitted curve at half-maximal effect; nearly all actives have a fitted effect of over 55% in size
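Cell growth measured by CellTiter-Glo luminescence after a minimum 48 h, 37 C compound exposure with 20 nM CPT in Tdp1-knockout DT40 cells stably expressing hTDP1, seeded 400/well; qHTS titration format.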
Starred values were filed as active, the others as inactive; ? = inconclusive; . = not tested or not shown. Hits are enriched below; roughly 18% of the tested compounds scored in any of these assays. Unless noted, calls follow the shape of the dose curve; as a rule, active = well fitted curve in the direction sought with a large enough effect; inconclusive = small, poorly fitted or top-dose-only effect, or another doubt; inactive = no such curve, though single readings can be large; an effect the other way counts as inactive or inconclusive. % is scaled to controls: 0 for no effect and ±100 for the full control effect.

SMILES	TDP1 inh	IL1B secr inh	CtBP-E1A inh	TDP1 cell noCPT	Six1-Eya2 inh	DT40 TDP1 CPT
CCOC(=O)c1ccc2ncc(C(=O)OCC)c(NCCN3CCOCC3)c2c1	5%	-8	-3	?	0	?
COc1ccc(-c2nc(C(N)=O)c3c(n2)n(-c2ccccc2OC)c(=O)n3C)c(OC)c1	5%	.	.	.	.	.
Cc1ccccc1NC(=O)N1C2CCCC1CC(NC(=O)C(C)(C)C)C2 (stereo not drawn)	2%	-3	7	-13%	0	-2%
COc1cc(C(=O)Nc2ccc(C(=O)O)cc2)ccc1OC(C)=O	-2%	-8	2	-9%	5	-17%
c1ccc(-c2nc(NCc3ccco3)c3ccccc3n2)nc1	9%	97	-81*	2.6µM*	-81*	2.6µM*
Nc1nc2c(ncn2[C@@H]2O[C@H](CNS(=O)(=O)N3CCCC3)[C@@H](O)[C@H]2O)c(=O)[nH]1	.	0	0	0%	24	0%
CCc1c(C)sc2c1CCN(C(=O)Nc1cc(C)ccc1C)C2c1ccc(OC)cc1 (stereo not drawn)	4%	.	.	26µM*	.	?
COc1ccc(-c2noc(-c3csc([C@@H]4C[C@H](O)[C@@H](CO)O4)n3)n2)cc1OC	.	-17	-12	?	3	?
Cn1c(C(=O)N2CCCC(C(=O)NCc3cccs3)C2)cc2sccc21 (stereo not drawn)	2%	0	15	-29%	0	?
COc1ccc(C(CC(=O)Nc2cc(C)ccn2)N2Cc3ccccc3C2=O)cc1 (stereo not drawn)	.	13	.	13µM*	-4	?
CCOCCN(C(=O)c1ccccc1Cl)c1cccc(C)c1C	1%	.	-5	?	6	26µM*
COc1ccc(NC(=O)c2cccc3ccccc23)cc1OC	.	?	24	-8%	26	-13%
CC(=O)C12OC(C)(C)OC1CC1C3CCC4=CC(=O)C=CC4(C)C3(F)C(O)CC12C (stereo not drawn)	.	-57*	0	-26%	-11	-7%
CN(Cc1ccccc1)C(=O)COC(=O)Cc1ccc(Cl)cc1	-3%	-3	11	-2%	7	0%
O=C1c2cc(Cl)ccc2-c2c(O)cc(Cl)cc21	.	-74*	-14	15µM*	-14	?
CCC(C)C(=O)N1c2ccccc2C(=C2SC(C(=O)OC)=C(C(=O)OC)S2)C(=S)C1(C)C (stereo not drawn)	14%	-59*	-83*	13µM*	-80*	11µM*
COC(=O)[C@@H](Cc1ccccc1)NC(=O)/C=C/[C@H]1O[C@@H](n2cnc3c(NC(=O)c4ccccc4)ncnc32)[C@H](O)[C@@H]1O	.	-19	2	-6%	2	4%
CSc1nc2[nH]c3c(c2c2ncnn12)CCCC3	5%	-13	?	?	?	15µM*
COc1ccc(C(=O)CC(c2ccccc2)C2C(=O)CCCC2=O)cc1 (stereo not drawn)	-7%	21	5	2%	-2	-24%
C[C@H]1C(=O)N(S(=O)(=O)c2ccc([N+](=O)[O-])cc2)[C@H]1c1ccc(F)cc1	8%	.	.	.	.	.
COCCNC(=S)N(Cc1cc2cc(C)ccc2n2nnnc12)C1CCCC1	5%	20	15	-20%	1	-13%
COc1ccccc1NC(=O)CSc1oc(-c2ccc(F)cc2)nc1S(=O)(=O)c1ccc(Br)cc1	3%	.	.	13µM*	.	21µM*
COc1ccccc1-c1cc(Nc2ccc(F)cc2)ncn1	.	.	.	23µM*	.	?
CC(C)(CNC(=O)C1CCN(S(=O)(=O)c2cc([N+](=O)[O-])ccc2Cl)CC1)N1CCOCC1	0%	11	2	-51%	0	-13%
COc1ccc(OC)c(NC(=O)c2cc(S(=O)(=O)NCc3ccco3)ccc2F)c1	5%	-25	-26	?	-22	-15%
SMILES	TDP1 inh	IL1B secr inh	CtBP-E1A inh	TDP1 cell noCPT	Six1-Eya2 inh	DT40 TDP1 CPT
CCOC(=O)c1c(NC(=O)COc2ccccc2C#N)sc2c1CC(C)(C)NC2(C)C	3%	2	0	5.8µM*	6	5.2µM*
Cc1cc(N(C)C)nc(Nc2ccccc2)n1	2%	-79*	.	?	2	-18%
Cc1cc(C(=O)Nc2ccc(N3CCCCC3)cc2)no1	8%	-17	-6	-23%	-20	-11%
O=C(CSc1nc2ccc([N+](=O)[O-])cc2[nH]1)NC1CCCCC1	-4%	0	-3	26µM*	-6	?
Cc1ccc(NC(=O)CN2C(=O)S/C(=C\c3ccc(-c4cccc(C(=O)O)c4C)o3)C2=O)cc1C	79µM*	16	0	2%	-3	6%
Cc1ccc(NCc2cc3cc4c(cc3n(CC(=O)Nc3ccc(C)cc3)c2=O)OCCO4)cc1	0%	.	.	8.2µM*	.	7.3µM*
O=C(C1CCN(S(=O)(=O)c2cccs2)CC1)N1CCN(c2ccccc2O)CC1	1%	-27	-4	?	0	15µM*
O=C(COc1cccc2c1CCN(Cc1ccccc1F)C2=O)N1CCCCC1	5%	-3	7	21µM*	2	?
Cc1cccc(N2CCN(C(=O)c3ccc4c(c3)c(C)c(C)n4C)CC2C)c1 (stereo not drawn)	13%	-23	?	21µM*	?	16µM*
O=S(=O)(/N=C(/c1ccccc1)N1CCCCCC1)c1ccccc1	5%	-9	0	-10%	17	-10%
COc1ccc(Cl)cc1Nc1ncnc2c1nc1n2CCCC1	7%	.	.	16µM*	.	12µM*
Cc1ccc2c(c1)-c1c(ssc1=S)C(C)(C)N2C(=O)CSC1=NCCS1	13%	-66*	-25	?	-8	?
CCOc1ccc(/C=C/C(=O)Nc2cccc(C(C)=O)c2)cc1	3%	-2	4	0.58µM*	2	-85%
COCCn1c(SCC(=O)N2CCc3ccccc3C2)nc2cc(Cl)ccc2c1=O	-1%	-76*	8	15µM*	5	?
COc1ccc(CNC(=O)[C@@H]2CC=C[C@@H]3CCN(Cc4ccc(Cl)c(Cl)c4)C(=O)[C@@H]32)cc1	.	0	.	11µM*	-12	23µM*
Cc1ccc(OCC(=O)OCc2cc(=O)n3nc(C4CCCCC4)sc3n2)cc1	6%	.	.	-16%	.	-13%
